Test results as given in PubChem BioAssay (NCI).
About 83,000 compounds went through this panel and 20% of them were active in at least one assay; those are over-represented in the sample as a whole.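 Step 1: grow cells in 96-well plates. Step 2: add test compound at a single concentration. Step 3: incubate 48 h. Step 4: record percent growth.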 Activity calls are given as the source filed them. The calls were made as follows: active = growth percent below 10; inactive = the rest.

Each compound was assayed on LOX IMVI melanoma (assay: NCI-60 one-dose screen, 48 h (100 = growth as untreated, 0 = no growth, -100 = all killed)). Conditions: 10 µM unless noted.

Structure (SMILES) | growth
OCCCCc1nccc2c1[nH]c1ccccc12 | 99.8% (inactive)
O=C(NC1CCOCC1)c1ccc2c(c1)CN(c1ncc(Cc3cccc(-n4cccn4)c3)s1)CC2 | 63.8% (inactive)
O=C(Oc1ccc[nH]c1=O)c1cc([N+](=O)[O-])cc([N+](=O)[O-])c1 | 99.5% (inactive)
COC(=O)/C(=C\c1ccc(OC)cc1)C(=O)N1c2ccccc2Sc2ccccc21 | 50.6% (inactive)
NC(=O)c1c(NC(=O)c2ccc(C(F)(F)F)cc2Cl)sc2c1CCC(=O)C2 | -15.5% (active)
O=C(NCCOCCOCCOCCNC(=O)c1cc2c(o1)C(=O)c1ccccc1C2=O)NC12CC3CC(CC(C3)C1)C2 | -46.2% (active)
Fc1ccc(Nc2ccc3cc(OCCCN4CCOCC4)ccc3n2)cc1F | -46.9% (active)
CC(C)(C)c1ccc(C(=O)Nc2sc3c(c2C(N)=O)CCC(=O)C3)cc1 | -55.1% (active)
N=c1ccn2c(n1)OC1C(O)C(CO)OC12 (centres undefined) | 10.3% (inactive)
NC(=Nc1ccc(N)cc1)C(N)=Nc1ccc(N)cc1 | 97.2% (inactive)
CSc1ccc(Cl)c(C(=O)Nc2sccc2C(N)=O)c1 | 100% (inactive)
CC(=O)Nc1ccc2c(c1)Cc1c(F)cccc1-2 | 103% (inactive)

What follows are compounds tested on SK-MEL-28 melanoma in the same assay as above. Conditions: 10 µM unless noted.

Structure (SMILES) | growth
CCCn1nc(-c2ccccc2)c2c(-c3ccccc3)onc2c1=O | 95.5% (inactive)
Cc1cc(N(CCCNc2ccnc3cc(Cl)ccc23)Cc2ccccn2)nc(N2CCCC2)n1 | 88% (inactive)
C=C(C)[C@@H]1CC[C@]2(CN)CC[C@]3(C)[C@H](CC[C@@H]4[C@@]5(C)CCC(N)[C@@](C)(CO)[C@@H]5CC[C@]43C)[C@@H]12 (some centres undefined) | -94.2% (active)
COc1ccc(-n2ncn(CCCCCCn3cnn(-c4ccc(OC)cc4)c3=O)c2=O)cc1 | 98% (inactive)
O=C(NC1CCOCC1)c1ccc2c(c1)CN(c1ncc(Cc3cccc(-n4cccn4)c3)s1)CC2 | 88.3% (inactive)
C=C(CNCCc1ccc(O)cc1)[C@@H]1CC[C@]2(COC3CCCCO3)CC[C@]3(C)[C@H](CC[C@@H]4[C@@]5(C)CCC(NCCO)C(C)(C)[C@@H]5CC[C@]43C)[C@@H]12 (some centres undefined) | -94.4% (active)
Cc1c(C(=O)O[C@H]2[C@@H]3[C@H](C)CC[C@H]3[C@]3(C)O[C@@]2(C2CCCCC2)C[C@H]3OC(=O)CO)ccc2ccccc12 | 59.7% (inactive)
COc1ccc(Oc2nc(Nc3ccc(N4CCCCC4)nc3)ncc2NC(=O)c2cc(OC)cc(OC)c2)cc1 | 53.9% (inactive)
O=C(Oc1ccc[nH]c1=O)c1cc([N+](=O)[O-])cc([N+](=O)[O-])c1 | 122% (inactive)
Cc1cc(N2CCCCC2)nc(N(CCNc2ccnc3cc(Cl)ccc23)Cc2ccccn2)n1 | 62.7% (inactive)
CCCCOc1ccc(NC(=O)n2nc(N=NN(C)C)c3ccc(Cl)cc32)cc1 | 106% (inactive)
O=C1NN(C(=O)c2ccc(O)cc2)C(c2ccccc2)=N/C1=C\c1cn(-c2ccccc2)nc1-c1ccccc1 | 101% (inactive)
COC(=O)/C(=C\c1ccc(OC)cc1)C(=O)N1c2ccccc2Sc2ccccc21 | 50.9% (inactive)
COc1ccc(Oc2nc(Nc3ccc(N4CCOCC4)nc3)ncc2NC(=O)c2cc(OC)cc(OC)c2)cc1 | 79.8% (inactive)
NC(=O)c1c(NC(=O)c2ccc(C(F)(F)F)cc2Cl)sc2c1CCC(=O)C2 | -67.2% (active)
O=C(NCCOCCOCCOCCNC(=O)c1cc2c(o1)C(=O)c1ccccc1C2=O)NC12CC3CC(CC(C3)C1)C2 | -40.8% (active)
COC(=O)c1ccc(CSc2nnc(-c3ccncc3)o2)cc1 | 107% (inactive)
CCCc1nc2ccccn2c1Nc1ccc(C(=O)NO)cc1 | 95.7% (inactive)
Fc1ccc(Nc2ccc3cc(OCCCN4CCOCC4)ccc3n2)cc1F | 43.4% (inactive)

Structure (SMILES) | growth
C=C1c2c(C)nn(-c3ccc(S(N)(=O)=O)cc3)c2N(C)C23CC1C1(C)c4c(C)nn(-c5ccc(S(N)(=O)=O)cc5)c4N(C)C(C)(CC12)C3 (centres undefined) | 30.7% (inactive)
C=C1c2c(C)nn(-c3ccc(NC(C)=O)cc3)c2N(C)C23CC1C1(C)c4c(C)nn(-c5ccc(NC(C)=O)cc5)c4N(C)C(C)(CC12)C3 (centres undefined) | 46.9% (inactive)
C[C@@H]1CC[C@@H]2[C@@H]1[C@H](OC(=O)c1ccc3ccccc3c1)[C@]1(C3CCCCC3)C[C@@H](OC(=O)CO)[C@@]2(C)O1 | 70.2% (inactive)
CC(C)(C)c1ccc(C(=O)Nc2sc3c(c2C(N)=O)CCC(=O)C3)cc1 | -14.9% (active)
N=c1ccn2c(n1)OC1C(O)C(CO)OC12 (centres undefined) | 53.3% (inactive)
COc1ccc(/C=C(\C#N)n2nnc3cc(F)c(F)cc32)c(OC)c1OC | 77.3% (inactive)
C=C1c2c(C)nn(-c3ccc(O)cc3)c2N(C)C23C[C@@H]1C1(C)c4c(C)nn(-c5ccc(O)cc5)c4N(C)C(C)(C[C@H]12)C3 (some centres undefined) | 42.6% (inactive)
CSc1ccc(Cl)c(C(=O)Nc2sccc2C(N)=O)c1 | 102% (inactive)
C=C1c2c(C)nn(-c3ccc(N)cc3)c2N(C)C23CC1C1(C)c4c(C)nn(-c5ccc(N)cc5)c4N(C)C(C)(CC12)C3 (centres undefined) | 85.1% (inactive)
CC(=O)Nc1ccc2c(c1)Cc1c(F)cccc1-2 | 117% (inactive)
C=C(C)[C@@H]1CC[C@]2(CNCCO)CC[C@]3(C)[C@H](CC[C@@H]4[C@@]5(C)CCC(N)[C@@](C)(CO)[C@@H]5CC[C@]43C)[C@@H]12 (some centres undefined) | -85.7% (active)
Cc1cnc(Nc2ccc(OCCN3CCCC3)cc2)nc1NCc1ccco1 | 103% (inactive)
Cc1cc(N(CCCNc2ccnc3cc(Cl)ccc23)Cc2ccccn2)nc(N2CCOCC2)n1 | 106% (inactive)
C=C(CNCCc1ccc(O)cc1)[C@@H]1CC[C@]2(COC3CCCCO3)CC[C@]3(C)[C@H](CC[C@@H]4[C@@]5(C)CCC(N)C(C)(C)[C@@H]5CC[C@]43C)[C@@H]12 (some centres undefined) | -94.9% (active)
Clc1ccc2c(NCCCN3CCN(c4nc(-n5ccnc5)nc5ccccc45)CC3)ccnc2c1 | -86.9% (active)
Cn1c(NCCc2ccc(O)c(O)c2)nc2c1c(=O)n(Cc1ccc(Cl)cc1)c(=O)n2C | 86% (inactive)
CCN(CC)N=Nc1nn(C(=O)Nc2ccc(Cc3ccccc3)cc2)c2ccc(Cl)cc12 | 70.8% (inactive)
COC(=O)c1ccc2oc(NC(=O)c3ccc(N4CCOCC4)c([N+](=O)[O-])c3)nc2c1 | 97.4% (inactive)
